The values that follow come from PubChem BioAssay (NCI).

Experiment [1] can be described thus: NCI Yeast Anticancer Drug Screen. Data for the rad50 strain (AID 155).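 Note: 0% = growth of vehicle-only cultures of the same strain.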 The note with it: S. cerevisiae rad50 strain growth inhibition, hits give high values. Summed up:
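Cells are treated with compound, grown, and their growth is then scored against vehicle-only cultures of the same repair-deficient yeast strain.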

Experiment [2] in a line: NCI Yeast Anticancer Drug Screen. Data for the mec2-1 strain (AID 157). The note with it: S. cerevisiae mec2-1 strain, hits give high values. The method in brief:
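Strain: mec2-1 (DNA repair/cell cycle alteration). Compound exposure, then growth measured; inhibition expressed relative to vehicle.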

Experiment [3] can be described thus: NCI Yeast Anticancer Drug Screen. Data for the sgs1 mgt1 strain (AID 161).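 Note: 0% = growth of cultures given vehicle only.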 As to conditions: S. cerevisiae sgs1 mgt1 strain, hits give high values. The method in brief: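 Test agents were incubated with a DNA-repair-mutant yeast strain. Growth was then read and compared against vehicle-treated controls.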
Experiment [4] can be described thus: NCI Yeast Anticancer Drug Screen. Data for the cln2 rad14 strain (AID 165).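 Note: 0% = growth equal to vehicle treated cultures.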 As to conditions: S. cerevisiae cln2 rad14 strain, hits give high values. Summed up:
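Compounds are applied to the cln2 rad14 yeast strain, and growth is then compared with that of vehicle-treated cultures to give inhibition.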

The nature of experiment [5]: NCI Yeast Anticancer Drug Screen. Data for the bub3 strain (AID 167). The note with it: S. cerevisiae bub3 mutant strain, hits give high values. The method in brief: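 Part of a panel of yeast mutants defective in DNA damage repair or cell cycle regulation. Each strain is grown with compound, and inhibition is calculated relative to solvent-treated cultures.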
The nature of experiment [6]: NCI Yeast Anticancer Drug Screen. Data for the mlh1 rad18 strain (AID 175). The note with it: S. cerevisiae mlh1 rad18 strain growth inhibition, hits give high values. The method in brief: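 Read-out is yeast growth inhibition, calculated against vehicle-only controls. The compound was applied to a strain engineered with DNA damage repair alterations.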
The mark [7] stands for this setting: at 5.0 µM (retest, dose inferred, filed as 0.5).
Where [8] appears, read: at 50.0 µM (retest, dose inferred, filed as 5.0).

Compounds without any hit were thinned out: in the full panel of roughly 79,000, 15% have a hit. Unmarked numbers belong to inactive results. Active and inactive are the calls of the source. Cut-off read from the data, not from the text of the source: active = growth inhibition above about 70%; inactive = the rest.

As to `CCCC/C=C(/CCCNCCc1ccccc1)[Si](C)(C)C`, the growth inhibition was 88% (active) in experiment [1] (setting [7]); 98% (active) in experiment [1] (setting [8]); 90.4% (active) in experiment [1] (at 50.0 µM); 90% (active) in experiment [2] (setting [7]); 99% (active) in experiment [2] (setting [8]); 93% (active) in experiment [2] (at 50.0 µM). The growth inhibition in experiment [3] (setting [7]) is 98% (active); in experiment [3] (setting [8]), 99% (active); in experiment [3] (at 50.0 µM), 93.4% (active); in experiment [4] (setting [7]) it was 89% (active); in experiment [4] (setting [8]), 99% (active); in experiment [4] (at 50.0 µM) it was 91.5% (active). Further, the growth inhibition in experiment [5] (setting [7]) was 98% (active); in experiment [5] (setting [8]), 99% (active); in experiment [5] (at 50.0 µM), 91.5% (active); in experiment [6] (setting [7]), 97% (active); in experiment [6] (setting [8]), 99% (active); in experiment [6] (at 50.0 µM) it was 90.9% (active).

Turning to `O=[N+]([O-])c1cc([N+](=O)[O-])c2ccccc2c1O`, the growth inhibition in experiment [1] (setting [7]) was 17%; in experiment [1] (setting [8]), 90% (active); in experiment [1] (at 50.0 µM), 75% (active); in experiment [2] (setting [7]), 8%; in experiment [2] (setting [8]) it was 90% (active); in experiment [2] (at 50.0 µM) it was 65.1%. Moreover, the growth inhibition is 7% in experiment [3] (setting [7]); 89% (active) in experiment [3] (setting [8]); 88.8% (active) in experiment [3] (at 50.0 µM); -6% in experiment [4] (setting [7]); 48% in experiment [4] (setting [8]); 52% in experiment [4] (at 50.0 µM). Besides, the growth inhibition in experiment [5] (setting [7]) is 2%; in experiment [5] (setting [8]) it was 87% (active); in experiment [5] (at 50.0 µM), 61%; in experiment [6] (setting [7]), 9%; in experiment [6] (setting [8]) it was 92% (active); in experiment [6] (at 50.0 µM) it was 82.3% (active).

Take `Cc1ccc(S(=O)/C=C/S(=O)(=O)c2ccc(C)cc2)cc1` (configuration not stated): the growth inhibition in experiment [1] (setting [7]) was 99% (active); in experiment [1] (setting [8]) it was 99% (active); in experiment [1] (at 50.0 µM) it was 99.3% (active); in experiment [2] (setting [7]) it was 99% (active); in experiment [2] (setting [8]), 100% (active); in experiment [2] (at 50.0 µM), 99.6% (active). Further, the growth inhibition was 100% (active) in experiment [3] (setting [7]); 100% (active) in experiment [3] (setting [8]); 99.5% (active) in experiment [3] (at 50.0 µM); 98% (active) in experiment [4] (setting [7]); 100% (active) in experiment [4] (setting [8]); 99.5% (active) in experiment [4] (at 50.0 µM). In addition, the growth inhibition in experiment [5] (setting [7]) is 99% (active); in experiment [5] (setting [8]), 100% (active); in experiment [5] (at 50.0 µM) it was 99.6% (active); in experiment [6] (setting [7]) it was 100% (active); in experiment [6] (setting [8]) it was 100% (active); in experiment [6] (at 50.0 µM), 99.5% (active).

With `OC(c1ccccc1)(C(F)(F)F)C(O)(c1ccccc1)C(F)(F)F` (configuration not stated), the growth inhibition is 77% (active) in experiment [1] (setting [7]); 99% (active) in experiment [1] (setting [8]); 94.4% (active) in experiment [1] (at 50.0 µM); 57% in experiment [2] (setting [7]); 99% (active) in experiment [2] (setting [8]); 89.2% (active) in experiment [2] (at 50.0 µM). Also, the growth inhibition is 87% (active) in experiment [3] (setting [7]); 99% (active) in experiment [3] (setting [8]); 89.7% (active) in experiment [3] (at 50.0 µM); 57% in experiment [4] (setting [7]); 99% (active) in experiment [4] (setting [8]); 90.5% (active) in experiment [4] (at 50.0 µM). Also, the growth inhibition in experiment [5] (setting [7]) is 76% (active); in experiment [5] (setting [8]), 99% (active); in experiment [5] (at 50.0 µM), 81.6% (active); in experiment [6] (setting [7]), 85% (active); in experiment [6] (setting [8]), 99% (active); in experiment [6] (at 50.0 µM), 95.5% (active).

As for `CN=C(N)N/N=C(\C)c1ccc2c(c1)Cc1cc(Cl)ccc1-2`, the growth inhibition in experiment [1] (setting [7]) was 34%; in experiment [1] (setting [8]) it was 37%; in experiment [1] (at 50.0 µM), 98.8% (active); in experiment [2] (setting [7]) it was 16%; in experiment [2] (setting [8]), 38%; in experiment [2] (at 50.0 µM) it was 97% (active). In addition, the growth inhibition is 13% in experiment [3] (setting [7]); 97% (active) in experiment [3] (setting [8]); 98.7% (active) in experiment [3] (at 50.0 µM); 8% in experiment [4] (setting [7]); 56% in experiment [4] (setting [8]); 93.1% (active) in experiment [4] (at 50.0 µM). The growth inhibition was 7% in experiment [5] (setting [7]); 90% (active) in experiment [5] (setting [8]); 98.7% (active) in experiment [5] (at 50.0 µM); 9% in experiment [6] (setting [7]); 97% (active) in experiment [6] (setting [8]); 98.5% (active) in experiment [6] (at 50.0 µM).

As to `CC(=O)/C(=C\c1cccs1)C(=O)CCN(C)C`, the growth inhibition in experiment [1] (setting [7]) was 11%; in experiment [1] (setting [8]), 25%; in experiment [1] (at 50.0 µM), 9.05%; in experiment [2] (setting [7]), 15%; in experiment [2] (setting [8]) it was 28%; in experiment [2] (at 50.0 µM) it was 17.2%. The growth inhibition is 10% in experiment [3] (setting [7]); 29% in experiment [3] (setting [8]); 34% in experiment [3] (at 50.0 µM); 20% in experiment [4] (setting [7]); 27% in experiment [4] (setting [8]); 19.5% in experiment [4] (at 50.0 µM). In addition, the growth inhibition is 4% in experiment [5] (setting [7]); 23% in experiment [5] (setting [8]); -2.2% in experiment [5] (at 50.0 µM); 22% in experiment [6] (setting [7]); 30% in experiment [6] (setting [8]); 50.1% in experiment [6] (at 50.0 µM).

As to `O=C(NNc1ncccn1)c1ccc(C(=O)NNc2ncccn2)cc1`, the growth inhibition in experiment [1] (setting [7]) was -2%; in experiment [1] (setting [8]), 99% (active); in experiment [1] (at 50.0 µM) it was 2.75%; in experiment [2] (setting [7]), 0%; in experiment [2] (setting [8]), 100% (active); in experiment [2] (at 50.0 µM) it was 2.1%. The growth inhibition is -3% in experiment [3] (setting [7]); 100% (active) in experiment [3] (setting [8]); 41.5% in experiment [3] (at 50.0 µM); 7% in experiment [4] (setting [7]); 99% (active) in experiment [4] (setting [8]); -25.6% in experiment [4] (at 50.0 µM). In addition, the growth inhibition is 3% in experiment [5] (setting [7]); 99% (active) in experiment [5] (setting [8]); -2.6% in experiment [5] (at 50.0 µM); 2% in experiment [6] (setting [7]); 99% (active) in experiment [6] (setting [8]); 21.4% in experiment [6] (at 50.0 µM).

Consider `O=[N+]([O-])c1c(C=Nc2ccccc2)oc(-c2c(O)ccc3ccccc23)c1-c1c(O)ccc2ccccc12`, for which the growth inhibition in experiment [1] (setting [7]) was 1%; in experiment [1] (setting [8]), 2%; in experiment [1] (at 50.0 µM), 98.7% (active); in experiment [2] (setting [7]), -13%; in experiment [2] (setting [8]), -11%; in experiment [2] (at 50.0 µM) it was 98.7% (active). In addition, the growth inhibition in experiment [3] (setting [7]) is -7%; in experiment [3] (setting [8]), -4%; in experiment [3] (at 50.0 µM) it was 98.8% (active); in experiment [4] (setting [7]), -30%; in experiment [4] (setting [8]), -26%; in experiment [4] (at 50.0 µM), 98.5% (active). Also, the growth inhibition in experiment [5] (setting [7]) is 3%; in experiment [5] (setting [8]) it was 3%; in experiment [5] (at 50.0 µM), 98.8% (active); in experiment [6] (setting [7]) it was -2%; in experiment [6] (setting [8]), -1%; in experiment [6] (at 50.0 µM) it was 98.8% (active).

As to `Cc1nc(-c2cccc(Cl)c2)oc1-c1ccccc1`, the growth inhibition in experiment [1] (setting [7]) was 2%; in experiment [1] (setting [8]), 78% (active); in experiment [1] (at 50.0 µM), 28.4%; in experiment [2] (setting [7]) it was 8%; in experiment [2] (setting [8]), 78% (active); in experiment [2] (at 50.0 µM), 27.8%. The growth inhibition is 17% in experiment [3] (setting [7]); 85% (active) in experiment [3] (setting [8]); 40.2% in experiment [3] (at 50.0 µM); 1% in experiment [4] (setting [7]); 80% (active) in experiment [4] (setting [8]); 53.4% in experiment [4] (at 50.0 µM). Further, the growth inhibition in experiment [5] (setting [7]) was -3%; in experiment [5] (setting [8]), 76% (active); in experiment [5] (at 50.0 µM), 47.8%; in experiment [6] (setting [7]) it was 4%; in experiment [6] (setting [8]), 76% (active); in experiment [6] (at 50.0 µM), 58.5%.
